From PubChem BioAssay
Hits are enriched below; roughly 0.5% of the tested compounds scored in any of these assays.
E coli growth-1 = inhibitors of Escherichia coli growth; OD600, 23 h; stronger effect = lower value; OD600 absorbance (concentration not given with the values); actives 0.21% (n = 330,000); AID 1053175;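 active = OD600 absorbance below the run mean of sample wells minus 3.6 SD, in any replicate, cut at about 0.56 in these data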
AddAB inh = less growth of phage-infected E. coli with AddAB; E. coli expressing H. pylori AddAB, absorbance growth; AID 435030; actives 0.29% (n = 330,000); inhibition, % at 11.9 µM; in the data active = inhibition above about 12%
Tat export inh = inhibitors of E. coli Tat protein transport | AID 488895 | actives 0.036% (n = 340,000) | E. coli MC4100 TorA-mCherry Tat export, fluorescence | inhibition, % at 10 µM;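 active = mean replicate inhibition at least 50% and at least half of replicates individually reaching 50%; inconclusive = only one of the two criteria met; inactive = neither criterion met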;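 also: exported cargo escapes ClpAP degradation while cytoplasmic cargo is degraded and loses fluorescence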
E coli growth-2 = bacterial growth inhibition, counter-screen for AddAB inhibitors. E. coli V3065 growth, OD600 absorbance, 18 h. inhibition, % at 11.9 µM. actives 0.27% (n = 330,000);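 active = inhibition above the campaign's mean inhibition across all tested compounds plus 3 SD, cut at about 9.9% in these data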;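 also: uninfected addAB+ strain grown without phage in ampicillin broth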
phage Ecoli inh = E. coli growth loss with phage present. growth absorbance. inhibition, % at 11.9 µM. actives 0.26% (n = 360,000). AID 651602; in the data active = inhibition above about 11%
AddAB conf = confirmation screen: growth loss of phage-infected E. coli expressing H. pylori AddAB; shares compounds with AddAB inh; E. coli V3065 expressing H. pylori AddAB, T4 phage, OD; T4 phage with gene 2 nonsense mutations; inhibition, % at 11.9 µM; actives 64% (n = 880); AID 488942;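 active = mean inhibition above a set limit taken from the earlier primary screen, cut at about 13% in these data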;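 also: higher means less bacterial growth since AddAB block lets phage replicate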
RecBCD counter = reduces growth of phage-infected RecBCD+ E. coli, AddAB inhibitor counter-screen. shares compounds with AddAB inh. E. coli V66 + mutant T4 phage, OD growth. inhibition, % at 11.9 µM. actives 73% (n = 880). AID 488955;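 active = mean inhibition above the mean of solvent-only control wells plus 3 SD, cut at about 4% in these data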;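 also: optical density read after an 18 h incubation at 37 °C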
bact viab count = reduces bacterial viability, AddAB inhibitor counter-screen; actives 35% (n = 880); AID 488956; inhibition, % at 11.9 µM; absorbance (AddAB counterscreen); shares compounds with AddAB inh; in the data active = inhibition above about 25%
Of the large screens only hits and unclear results are named; the others gave an inactive call (follow-up assays come after a bar, where shown).

CNC(=S)NN=Cc1ccccc1OCC(=O)O	none (no result: AddAB inh, Tat export inh, E coli growth-2, phage Ecoli inh)
CCNc1c([N+](=O)[O-])c(=O)oc2ccccc12	AddAB inh 13 | AddAB conf 29 | RecBCD counter inactive | bact viab count inactive
O=C(CCCOc1ccc(Cl)cc1Cl)NN=CC1CCCCC1	none (no result: AddAB inh, Tat export inh, E coli growth-2, phage Ecoli inh)
O=C1NCCCc2c1oc1ccc(O)cc21	AddAB inh 100, E coli growth-2 98 | AddAB conf inactive | RecBCD counter inactive | bact viab count inactive
COc1ccc2[nH]c(C)c(CCN3C(=O)C4CC=CCC4C3=O)c2c1 (stereo unspecified)	none
C[C@H]1c2cccc(O)c2C(O)=C2C(=O)[C@]3(O)C(O)=C(C(N)=O)C(=O)[C@@H](N(C)C)C3[C@@H](O)C21 (stereo partly specified)	AddAB inh 99.0, Tat export inh 146.4, E coli growth-2 100.2, phage Ecoli inh 101.4 (no result: E coli growth-1) | AddAB conf 99.3 | RecBCD counter 98.5 | bact viab count 99.5
Cc1c(Cl)c(C(F)F)nn1CC(=O)NC1C(=O)N2C(C(=O)O)=C(CSc3nnnn3C)CSC12 (stereo unspecified)	none (no result: AddAB inh, E coli growth-2)
COc1ccc(N2C(=O)C3CCCN3C2c2cccc(OC)c2OC)cc1 (stereo unspecified)	AddAB inh 14 | AddAB conf inactive | RecBCD counter inactive | bact viab count inactive
O=C1c2cccc3c([N+](=O)[O-])ccc(c23)C(=O)N1O	AddAB inh 35, Tat export inh 81, E coli growth-2 50, phage Ecoli inh 44 (no result: E coli growth-1) | AddAB conf 86 | RecBCD counter 74 | bact viab count 81
O=C(CCNC(=O)c1ccco1)Nc1ccccc1	none
Cc1cccc(N(C)S(=O)(=O)c2cccc3nsnc23)c1	AddAB inh 14.3 | AddAB conf inactive | RecBCD counter inactive | bact viab count inactive
Cc1ccnc(NC(c2cccnc2)c2ccc3cccnc3c2O)c1 (stereo unspecified)	AddAB inh 12, Tat export inh inconclusive, E coli growth-2 12, phage Ecoli inh 15 | AddAB conf inactive | RecBCD counter 12 | bact viab count inactive
ON=Cc1ccc(OCc2ccccc2F)c(Cl)c1	none (no result: AddAB inh, Tat export inh, E coli growth-2, phage Ecoli inh)
CCCC(=O)NC(Nc1ccc(S(=O)(=O)Nc2cc(C)on2)cc1)(C(F)(F)F)C(F)(F)F	AddAB inh 16 | AddAB conf inactive | RecBCD counter inactive | bact viab count inactive
O=C(CCC(=O)Nc1ccc(F)cc1)NN=Cc1ccccc1O	none (no result: AddAB inh, Tat export inh, E coli growth-2, phage Ecoli inh)
CCOC(=O)c1cn(CC)c2cc(N3CCOCC3)c(F)cc2c1=O	E coli growth-1 0.535, AddAB inh 58.3, E coli growth-2 52.7 | AddAB conf 70.4 | RecBCD counter inactive | bact viab count inactive
Cc1ccc(C2=NS(=O)(=O)N(C)C(C(=O)NCc3ccco3)=C2)cc1	AddAB inh 26 | AddAB conf inactive | RecBCD counter inactive | bact viab count inactive
CC(=O)Nc1ccc(C(=O)OCC(=O)c2ccc(F)cc2)cc1	none
CCc1ccc(NC(=O)CC2C(=O)N(c3cccc(C)c3)C(=O)N2C2CC2)cc1 (stereo unspecified)	AddAB inh 99, E coli growth-2 53 | AddAB conf inactive | RecBCD counter inactive | bact viab count inactive
Oc1ccc(N=Nc2c(O)ccc3ccccc23)cc1	AddAB inh 13, E coli growth-2 13 | AddAB conf 60 | RecBCD counter inactive | bact viab count inactive
Cc1ccc(S(=O)(=O)N2CCC(C(=O)NNC(=O)c3ccccc3O)CC2)cc1	none
O=C(N/N=C/C(Br)=C\c1ccccc1)c1ccc2nc[nH]c2c1	AddAB inh 12 (no result: E coli growth-1) | AddAB conf inactive | RecBCD counter inactive | bact viab count inactive
COc1cccc(C(=O)Nc2nnc(-c3cccs3)o2)c1	AddAB inh 12 | AddAB conf inactive | RecBCD counter 5.7 | bact viab count inactive
Cc1ccc(NC(=O)C2Cc3ccccc3OC2=NO)cc1C (stereo unspecified)	none (no result: AddAB inh, Tat export inh, E coli growth-2, phage Ecoli inh)
Cc1ccc(NC(=S)NCc2cccnc2)cc1	none
O=C(NC(CO)Cc1ccc([N+](=O)[O-])cc1)C(Cl)Cl (stereo unspecified)	E coli growth-1 0.061, AddAB inh 81, E coli growth-2 83 (no result: phage Ecoli inh) | AddAB conf 88 | RecBCD counter 88 | bact viab count 88
Oc1ccc(N=Nc2ccccc2-c2nn[nH]n2)c(O)c1	AddAB inh 14, E coli growth-2 15 | AddAB conf inactive | RecBCD counter 6.7 | bact viab count inactive
Cc1ccc(NC(=O)NCC2CC2(Cl)Cl)cc1 (stereo unspecified)	none (no result: E coli growth-1)
CCN1C(=O)C2C(c3ccc(-c4ccc(Cl)c(Cl)c4)c(OC)c3)N3CCC[C@@]3(C(=O)OC)C2C1=O (stereo partly specified)	none (no result: AddAB inh, Tat export inh, E coli growth-2, phage Ecoli inh)
Cc1ccc(-c2c(NC(=O)c3ccco3)oc3ccccc3c2=O)cc1	AddAB inh 93.5, E coli growth-2 39.5 | AddAB conf inactive | RecBCD counter inactive | bact viab count inactive
CCn1cc(C(=O)O)c(=O)c2cc(F)c(N3CCN(S(=O)(=O)c4ccc5c(c4)OCCO5)CC3)cc21	E coli growth-1 0.083, AddAB inh 94, E coli growth-2 48 | AddAB conf 101 | RecBCD counter 13 | bact viab count 99
C[n+]1ccc(/C=C/c2ccccc2O)c2ccccc21	none
Cc1cc(=O)n(-c2ccc(O)cc2)[nH]1	AddAB inh 98, E coli growth-2 93 | AddAB conf 78 | RecBCD counter 7.7 | bact viab count 46
O=C(COC(=O)Cc1n[nH]c(=O)c2ccccc12)Nc1c(Cl)cccc1C(F)(F)F	AddAB inh 56, E coli growth-2 27 | AddAB conf inactive | RecBCD counter inactive | bact viab count inactive
COc1cc(C=NNC(=O)c2ccoc2C)ccc1OCCN1CCCCC1	none (no result: AddAB inh, Tat export inh, E coli growth-2, phage Ecoli inh)
O=C(Nc1oc2ccccc2c(=O)c1-c1ccccc1)c1ccco1	none (no result: E coli growth-1, AddAB inh, Tat export inh, E coli growth-2)
O=C(NCC1CC1(Cl)Cl)Nc1ccc(Cl)c(Cl)c1 (stereo unspecified)	E coli growth-1 0.43, AddAB inh 13 | AddAB conf inactive | RecBCD counter 13 | bact viab count inactive
COC(=O)Cc1cc(=O)[nH]c(N=C(N)Nc2ccccc2C)n1	none (no result: AddAB inh, Tat export inh, E coli growth-2, phage Ecoli inh)
Cc1ccc(C(=O)NC2CCCCN(C)C2=O)cc1 (stereo unspecified)	none (no result: E coli growth-1, AddAB inh, Tat export inh, E coli growth-2)
Nc1[nH]c(=O)ncc1-c1ccc([N+](=O)[O-])cc1	none (no result: E coli growth-1, AddAB inh, Tat export inh, E coli growth-2)
